According to the supplement of paper PMC11732987, “Enantioselective OTUD7B fragment discovery through chemoproteomics screening and high-throughput optimisation” (Communications Chemistry, 2025):

How the values were obtained:
Assay in all cases: log2 ratio of Biotin-Ahx-Ub-VS probe labelling (fragment/DMSO); higher = less target engagement (more negative = stronger competition), active = hit call of the paper (q ≤ 0.05, log2 ratio ≤ -1)
Details in all cases: compound concentration: 200 uM; treatment time: 3 h
USP16 = USP16 (UniProt Q9Y5T5)
USP16, sequence (Q9Y5T5 whole entry, looked up, the tested form may be a part): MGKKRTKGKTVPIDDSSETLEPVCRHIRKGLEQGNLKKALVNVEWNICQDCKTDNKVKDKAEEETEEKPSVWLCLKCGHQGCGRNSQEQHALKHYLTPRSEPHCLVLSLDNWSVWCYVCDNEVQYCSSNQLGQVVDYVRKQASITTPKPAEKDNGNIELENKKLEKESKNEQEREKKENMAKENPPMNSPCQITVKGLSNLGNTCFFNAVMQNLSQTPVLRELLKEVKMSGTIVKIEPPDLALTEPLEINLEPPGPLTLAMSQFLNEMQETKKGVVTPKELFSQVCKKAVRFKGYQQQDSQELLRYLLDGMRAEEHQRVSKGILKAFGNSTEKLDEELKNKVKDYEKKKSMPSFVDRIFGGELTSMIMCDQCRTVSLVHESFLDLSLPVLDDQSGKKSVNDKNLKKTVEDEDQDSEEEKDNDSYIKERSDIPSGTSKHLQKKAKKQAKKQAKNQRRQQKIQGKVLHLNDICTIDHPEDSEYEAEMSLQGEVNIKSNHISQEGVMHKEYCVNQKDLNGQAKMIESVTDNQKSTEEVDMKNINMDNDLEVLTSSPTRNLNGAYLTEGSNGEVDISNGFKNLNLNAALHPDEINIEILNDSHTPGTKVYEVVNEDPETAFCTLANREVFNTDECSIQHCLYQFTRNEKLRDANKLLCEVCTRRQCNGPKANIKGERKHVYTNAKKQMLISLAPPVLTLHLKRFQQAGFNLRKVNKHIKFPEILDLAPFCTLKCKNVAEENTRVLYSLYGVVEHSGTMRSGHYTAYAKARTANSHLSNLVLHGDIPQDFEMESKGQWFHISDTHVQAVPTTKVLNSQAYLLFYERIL
Outline: (§1)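 Using Biotin-Ahx-Ub-VS at 0.5 µM final for 1 h, DUBs were labelled in HEK293T lysate (495 µg per sample) that had first been treated in triplicate with fragment at 200 µM or vehicle for 3 h. NeutrAvidin enrichment, LysC and trypsin digestion and diaPASEF LC-MS/MS followed. Spectronaut label-free quantities were global-median-normalised. Values are average log2 fragment/vehicle ratios by unpaired t-test, using proteins with ≥2 unique peptides.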

USP19 = biological target: T1, USP19 (UniProt O94966)
T1 sequence (whole entry): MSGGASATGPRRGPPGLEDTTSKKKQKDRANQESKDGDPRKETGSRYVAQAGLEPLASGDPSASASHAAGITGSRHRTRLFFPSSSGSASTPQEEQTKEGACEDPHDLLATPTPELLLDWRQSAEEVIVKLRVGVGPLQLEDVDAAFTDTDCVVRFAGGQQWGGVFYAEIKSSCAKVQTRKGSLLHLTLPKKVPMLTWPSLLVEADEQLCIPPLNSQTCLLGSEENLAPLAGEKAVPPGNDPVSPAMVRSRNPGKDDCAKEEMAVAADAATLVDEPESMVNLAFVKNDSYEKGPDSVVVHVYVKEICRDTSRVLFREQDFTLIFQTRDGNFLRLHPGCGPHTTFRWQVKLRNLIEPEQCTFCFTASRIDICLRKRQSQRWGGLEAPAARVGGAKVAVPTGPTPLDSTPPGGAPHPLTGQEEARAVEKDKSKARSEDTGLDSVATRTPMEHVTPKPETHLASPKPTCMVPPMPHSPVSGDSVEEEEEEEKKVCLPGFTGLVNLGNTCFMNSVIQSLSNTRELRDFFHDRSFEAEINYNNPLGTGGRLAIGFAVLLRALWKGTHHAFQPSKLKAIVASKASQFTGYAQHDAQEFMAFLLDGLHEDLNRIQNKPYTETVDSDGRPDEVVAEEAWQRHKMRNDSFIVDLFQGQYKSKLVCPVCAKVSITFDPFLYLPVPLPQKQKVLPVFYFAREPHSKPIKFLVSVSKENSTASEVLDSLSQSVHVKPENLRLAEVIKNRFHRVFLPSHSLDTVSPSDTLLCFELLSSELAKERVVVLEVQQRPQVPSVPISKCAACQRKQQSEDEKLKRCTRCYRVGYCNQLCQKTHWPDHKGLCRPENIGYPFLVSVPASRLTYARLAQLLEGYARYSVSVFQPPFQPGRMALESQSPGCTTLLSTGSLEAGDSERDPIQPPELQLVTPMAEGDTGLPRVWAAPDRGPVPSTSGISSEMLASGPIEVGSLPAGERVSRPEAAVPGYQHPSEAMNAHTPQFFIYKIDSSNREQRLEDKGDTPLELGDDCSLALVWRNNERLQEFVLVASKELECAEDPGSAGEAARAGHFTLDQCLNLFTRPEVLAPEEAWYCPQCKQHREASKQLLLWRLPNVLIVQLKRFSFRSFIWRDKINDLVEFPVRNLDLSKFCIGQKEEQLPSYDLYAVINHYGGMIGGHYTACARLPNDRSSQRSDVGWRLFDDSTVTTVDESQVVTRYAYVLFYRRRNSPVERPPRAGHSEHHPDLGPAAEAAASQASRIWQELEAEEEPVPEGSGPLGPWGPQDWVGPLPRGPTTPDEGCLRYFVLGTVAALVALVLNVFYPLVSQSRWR
Outline: as §1

USP24 = USP24 (UniProt Q9UPU5)
USP24, sequence (Q9UPU5 whole entry): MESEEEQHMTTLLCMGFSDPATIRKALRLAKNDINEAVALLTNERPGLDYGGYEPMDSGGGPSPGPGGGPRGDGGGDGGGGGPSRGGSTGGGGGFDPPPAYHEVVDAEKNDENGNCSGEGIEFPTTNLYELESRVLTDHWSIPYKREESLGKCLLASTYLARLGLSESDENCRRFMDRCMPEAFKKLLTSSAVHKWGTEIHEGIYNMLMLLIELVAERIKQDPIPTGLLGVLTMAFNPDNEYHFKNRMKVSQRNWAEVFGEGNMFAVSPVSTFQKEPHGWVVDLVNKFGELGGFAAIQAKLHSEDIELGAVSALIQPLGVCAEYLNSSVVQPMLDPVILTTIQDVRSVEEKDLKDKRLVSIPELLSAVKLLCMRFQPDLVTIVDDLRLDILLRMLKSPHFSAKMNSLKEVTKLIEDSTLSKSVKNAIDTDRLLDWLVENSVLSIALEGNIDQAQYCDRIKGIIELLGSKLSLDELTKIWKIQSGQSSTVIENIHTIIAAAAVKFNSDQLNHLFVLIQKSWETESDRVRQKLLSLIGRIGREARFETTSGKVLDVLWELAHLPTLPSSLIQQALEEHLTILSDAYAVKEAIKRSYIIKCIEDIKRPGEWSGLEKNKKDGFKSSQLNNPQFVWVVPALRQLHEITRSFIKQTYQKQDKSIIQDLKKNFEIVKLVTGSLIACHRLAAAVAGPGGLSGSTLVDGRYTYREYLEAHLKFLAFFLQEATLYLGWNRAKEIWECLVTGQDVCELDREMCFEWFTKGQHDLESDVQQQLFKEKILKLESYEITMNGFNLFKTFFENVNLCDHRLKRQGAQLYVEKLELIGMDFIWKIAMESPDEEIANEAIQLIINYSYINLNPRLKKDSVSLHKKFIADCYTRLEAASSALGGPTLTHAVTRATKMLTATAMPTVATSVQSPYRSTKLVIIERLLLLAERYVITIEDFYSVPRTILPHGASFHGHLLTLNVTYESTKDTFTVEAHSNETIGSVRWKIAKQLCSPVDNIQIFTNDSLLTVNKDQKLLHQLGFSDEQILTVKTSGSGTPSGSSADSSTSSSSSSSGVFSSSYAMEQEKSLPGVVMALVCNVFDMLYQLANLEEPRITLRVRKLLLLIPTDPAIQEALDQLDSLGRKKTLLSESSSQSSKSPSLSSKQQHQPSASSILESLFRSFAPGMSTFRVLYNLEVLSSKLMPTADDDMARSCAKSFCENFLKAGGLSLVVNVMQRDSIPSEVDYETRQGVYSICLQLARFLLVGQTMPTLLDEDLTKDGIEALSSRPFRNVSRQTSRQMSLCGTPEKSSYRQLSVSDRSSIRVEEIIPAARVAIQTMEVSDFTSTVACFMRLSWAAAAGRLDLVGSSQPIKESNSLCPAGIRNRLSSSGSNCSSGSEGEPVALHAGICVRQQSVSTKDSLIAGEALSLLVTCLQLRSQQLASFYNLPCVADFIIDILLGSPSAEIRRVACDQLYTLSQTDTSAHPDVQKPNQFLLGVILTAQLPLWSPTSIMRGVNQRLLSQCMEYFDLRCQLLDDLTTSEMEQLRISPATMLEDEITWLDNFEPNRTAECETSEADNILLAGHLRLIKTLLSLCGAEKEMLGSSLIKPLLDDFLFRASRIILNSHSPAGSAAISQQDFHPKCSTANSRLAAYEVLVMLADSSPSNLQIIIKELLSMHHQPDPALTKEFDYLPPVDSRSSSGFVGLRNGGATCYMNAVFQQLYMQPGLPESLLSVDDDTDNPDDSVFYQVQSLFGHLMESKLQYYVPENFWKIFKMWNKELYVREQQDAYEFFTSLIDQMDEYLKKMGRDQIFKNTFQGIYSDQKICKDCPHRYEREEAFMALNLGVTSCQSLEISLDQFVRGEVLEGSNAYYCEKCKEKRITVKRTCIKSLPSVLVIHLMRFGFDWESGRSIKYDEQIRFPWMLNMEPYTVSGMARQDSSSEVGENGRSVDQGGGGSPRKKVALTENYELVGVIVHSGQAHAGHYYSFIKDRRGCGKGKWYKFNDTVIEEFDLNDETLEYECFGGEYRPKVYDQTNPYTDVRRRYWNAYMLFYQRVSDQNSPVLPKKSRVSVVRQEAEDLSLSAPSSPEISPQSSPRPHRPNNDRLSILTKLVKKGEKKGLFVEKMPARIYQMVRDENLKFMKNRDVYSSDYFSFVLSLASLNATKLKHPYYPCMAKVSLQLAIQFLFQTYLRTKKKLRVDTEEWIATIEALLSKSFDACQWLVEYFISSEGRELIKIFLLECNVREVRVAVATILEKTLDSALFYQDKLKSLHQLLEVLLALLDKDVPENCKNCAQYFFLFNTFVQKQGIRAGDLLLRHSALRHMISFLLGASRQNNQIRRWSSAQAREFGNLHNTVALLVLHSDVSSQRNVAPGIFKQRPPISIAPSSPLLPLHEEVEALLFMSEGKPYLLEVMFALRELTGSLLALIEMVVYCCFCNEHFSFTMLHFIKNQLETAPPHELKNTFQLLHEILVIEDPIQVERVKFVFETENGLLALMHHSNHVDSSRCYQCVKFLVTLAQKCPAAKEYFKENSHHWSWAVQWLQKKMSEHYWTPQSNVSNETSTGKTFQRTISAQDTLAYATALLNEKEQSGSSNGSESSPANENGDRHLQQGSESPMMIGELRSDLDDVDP
Outline: as §1

USP25 = biological target: T2, USP25 (UniProt Q9UHP3)
T2 sequence (whole entry): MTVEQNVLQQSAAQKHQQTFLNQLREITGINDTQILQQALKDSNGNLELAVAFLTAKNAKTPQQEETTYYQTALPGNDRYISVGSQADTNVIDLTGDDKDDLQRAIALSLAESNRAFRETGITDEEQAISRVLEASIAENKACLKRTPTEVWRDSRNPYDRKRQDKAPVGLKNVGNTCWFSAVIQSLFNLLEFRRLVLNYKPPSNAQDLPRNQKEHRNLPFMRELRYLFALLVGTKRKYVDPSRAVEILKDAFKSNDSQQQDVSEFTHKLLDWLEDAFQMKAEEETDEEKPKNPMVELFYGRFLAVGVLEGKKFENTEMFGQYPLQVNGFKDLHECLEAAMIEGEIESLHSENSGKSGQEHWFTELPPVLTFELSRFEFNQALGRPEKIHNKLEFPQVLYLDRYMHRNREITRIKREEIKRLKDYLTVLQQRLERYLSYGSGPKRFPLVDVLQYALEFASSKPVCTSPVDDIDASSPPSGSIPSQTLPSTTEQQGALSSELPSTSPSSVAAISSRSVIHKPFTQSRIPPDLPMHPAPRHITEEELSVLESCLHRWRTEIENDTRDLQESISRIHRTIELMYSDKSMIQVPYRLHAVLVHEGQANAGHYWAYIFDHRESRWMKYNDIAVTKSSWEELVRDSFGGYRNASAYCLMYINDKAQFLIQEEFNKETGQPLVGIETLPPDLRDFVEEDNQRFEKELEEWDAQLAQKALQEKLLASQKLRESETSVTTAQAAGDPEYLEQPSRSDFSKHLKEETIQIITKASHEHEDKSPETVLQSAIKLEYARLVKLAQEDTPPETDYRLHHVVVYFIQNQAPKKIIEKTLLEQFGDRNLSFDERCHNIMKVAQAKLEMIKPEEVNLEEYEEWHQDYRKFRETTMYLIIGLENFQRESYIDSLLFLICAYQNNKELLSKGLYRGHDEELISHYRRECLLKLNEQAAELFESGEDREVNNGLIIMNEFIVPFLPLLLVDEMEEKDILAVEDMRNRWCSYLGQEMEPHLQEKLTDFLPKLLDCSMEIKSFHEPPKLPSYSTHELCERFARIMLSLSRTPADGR
Outline: as §1

USP28 = biological target: T3, USP28 (UniProt Q96RU2)
T3 sequence (whole entry): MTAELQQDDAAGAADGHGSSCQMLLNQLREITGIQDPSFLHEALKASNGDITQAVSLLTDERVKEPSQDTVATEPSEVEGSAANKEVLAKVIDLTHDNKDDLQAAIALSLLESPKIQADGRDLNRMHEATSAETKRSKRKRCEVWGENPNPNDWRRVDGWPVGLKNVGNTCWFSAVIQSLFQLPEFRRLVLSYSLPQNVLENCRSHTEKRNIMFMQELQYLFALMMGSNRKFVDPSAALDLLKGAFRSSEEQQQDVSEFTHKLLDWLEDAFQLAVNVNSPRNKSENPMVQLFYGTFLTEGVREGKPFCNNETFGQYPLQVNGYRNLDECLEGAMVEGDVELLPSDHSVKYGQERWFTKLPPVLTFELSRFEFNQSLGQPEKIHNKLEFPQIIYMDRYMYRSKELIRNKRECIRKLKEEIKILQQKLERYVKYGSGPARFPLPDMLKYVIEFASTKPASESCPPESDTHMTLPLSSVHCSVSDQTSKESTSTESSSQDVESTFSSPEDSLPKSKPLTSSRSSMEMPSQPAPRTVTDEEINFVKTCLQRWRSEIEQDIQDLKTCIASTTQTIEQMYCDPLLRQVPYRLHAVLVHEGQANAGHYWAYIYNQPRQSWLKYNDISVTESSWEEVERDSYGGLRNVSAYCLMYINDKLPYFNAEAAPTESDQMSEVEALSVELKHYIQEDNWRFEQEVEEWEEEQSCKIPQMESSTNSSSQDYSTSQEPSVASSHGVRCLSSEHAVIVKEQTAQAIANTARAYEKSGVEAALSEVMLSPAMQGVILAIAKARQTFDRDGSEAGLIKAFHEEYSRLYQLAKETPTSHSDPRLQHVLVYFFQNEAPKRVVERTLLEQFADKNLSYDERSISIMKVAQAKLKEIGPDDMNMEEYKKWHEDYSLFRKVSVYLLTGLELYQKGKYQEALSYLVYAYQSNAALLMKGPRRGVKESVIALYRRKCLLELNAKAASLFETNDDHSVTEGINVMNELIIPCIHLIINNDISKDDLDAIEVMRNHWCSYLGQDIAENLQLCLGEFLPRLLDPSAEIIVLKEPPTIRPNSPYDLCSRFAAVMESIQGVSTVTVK
Outline: as §1

Measured: log2 ratio of Biotin-Ahx-Ub-VS probe labelling

CCN1C(=O)C2CN(C(=O)CCl)CCN2C1=O (stereo not given)
inactive: USP16 -0.656 | USP19 -0.175 | USP24 -0.0184 | USP25 -0.141 | USP28 -0.324
